This is an account of results in ChEMBL document CHEMBL4513216, “Probing the Open Global Health Chemical Diversity Library for Multistage-Active Starting Points for Next-Generation Antimalarials” (ACS Infect Dis, 2020).

Hit rate of the full screen: of about 69,000 compounds, about 8,600 (12%) showed an effect of 50% or more. The entries come from a sample that favours strong results as a whole.

In the assay the test system is Plasmodium berghei. The assay is described as follows: Screen against P. berghei liver stage (PbLuc), transformed with Luciferase, at 10uM. Format: functional, HepG2. The settings on record: tested at 10 uM.
On to `CN(C)C(=O)c1n[nH]c2c1CN(CC1CCC1)C2`, for which the INHIBITION turned out to be 30.5%. The result for `CC(C)CN1C(=O)CO[C@@H]2CN(C(=O)N3CCOCC3)C[C@H]21` reads 29%; that for `Cc1nc[nH]c1CN1C[C@H]2CC[C@@H](C1)N(C(=O)CCn1cncn1)C2`, 40.2%; that for `Cc1cc2c(cc1C)OC(C(=O)NCCNC(=O)C1CCCC1)C2` (configuration not stated), -35.1%.

For the compound `Cc1ccc(CN(Cc2cc(C)no2)C2CC2)cc1`, the INHIBITION worked out at 53.2%.

`O=C(NCCCO)NCCc1cc(F)ccc1F`: the INHIBITION stood at 22.6%. The result for `COCCn1ccc2c(C(=O)NC(C)C)cccc21` reads 1.8%; that for `CC(C)n1cc(C(=O)NC2CCS(=O)(=O)C2)c2ccccc2c1=O` (configuration not stated), 11.1%; that for `Cc1ccsc1CN(C)C(=O)Cn1nc(-c2ccc(F)cc2)oc1=O`, 22.1%. The result for `Cc1cccc(C(C)C)c1NC(=O)NCCN(C(C)C)C(C)C` reads 56%; that for `CC[C@H](C)[C@@H](CO)NC(C)Cc1ccc(C)cc1` (some centres not stated), 41.7%; that for `Cc1nc(CNC2CC(=O)N(CCc3cccc(Cl)c3)C2)c[nH]1` (configuration not stated), 43.4%.

On to `Nc1ncc(CN2CCC(O)(c3ccccc3F)CC2)cn1`, for which the INHIBITION was 31.5%. The result for `O=C(C1CCOCC1)N(CCc1ccccc1)C1CCOC1` (configuration not stated) reads -5.33%; that for `CC(C)N1CCC2(CCNCC2)C1=O`, -25.8%; that for `COC(=O)c1sccc1S(=O)(=O)N1CCC(Oc2cnccn2)CC1`, 53.7%.

On to `CN1CCc2c(C#N)c(NCc3cccnc3)n3cnnc3c2C1`, for which the INHIBITION amounted to 53.2%.

With `COCC(=O)N1CCC(=O)N(C2CCCC2)Cc2cc(F)ccc21`, the INHIBITION is -13.3%. The result for `CN(C)c1ncc(CNC2CC(=O)N(CCc3cccc(Cl)c3)C2)s1` (configuration not stated) reads 53.9%. The result for `Cc1cc(C)c(CNC(=O)N2CCN(c3ccncc3)CC2)c(=O)[nH]1` reads -21.45%; that for `CN(C)C(=O)N1C[C@H]2CC[C@@H](C1)N(Cc1nnc(-c3ccccc3)o1)C2`, -3.73%; that for `Cc1ccc(C(CNCc2ccc(C#N)cc2)N2CCOCC2)s1` (configuration not stated), 69.7%. The result for `Cc1cnc(CNC(=O)N(CCCO)C2CCc3ccccc32)s1` (configuration not stated) reads 38.5%. Turning to `CCOC(=O)[C@]12CCCN(Cc3cccs3)C[C@H]1CN(CCOC)C2`, the INHIBITION came out at 33.5%.

For `Cn1ncc(C(=O)N2CCN(CCS(C)(=O)=O)CC2)c1Cl`, the INHIBITION is given as 30.95%. The result for `Fc1cnc(N2CCOC3(CCN(Cc4cccs4)CC3)C2)nc1` reads 48.4%. The result for `COCCC1(C(=O)O)CCCN(CCOCc2ccccc2)C1` (configuration not stated) reads 27.9%.

With `CCNC(=O)NC(C)c1nc(-c2ccc(Br)cc2)no1` (configuration not stated), the INHIBITION is 33.5%. The result for `CCn1cc(CNCc2ccc(C(=O)OC)cc2)c(C)n1` reads 39.7%.

For `FC1(F)CCNCC12CCN(c1cccnc1)C2` (configuration not stated), the INHIBITION was 33%. Take `CS(=O)(=O)c1ncc(CN2CCN3CCCC3C2)n1CC1CCCCC1` (configuration not stated): the INHIBITION came to 12.3%. The result for `Cc1occc1CNC(=O)Nc1ccc2nc(N3CCOCC3)oc2c1` reads 25.8%; that for `c1ccc(N2CCOC(Cc3cccnc3)C2)cc1` (configuration not stated), -33.4%.

As to `O=C(NCC1COCc2c(-c3ccncc3)nnn2C1)[C@H]1CCCO1` (some centres not stated), the INHIBITION was -34.6%.

Turning to `NCc1cccc(-c2cccnc2C(=O)NCCN2CCOCC2)c1`, the INHIBITION turned out to be 25.8%. The result for `CC(C)c1nc(C2CCCN(C(=O)CCn3ccnc3)C2)no1` (configuration not stated) reads 56.1%; that for `Cc1cc(O)nc(C2CCN(C(=O)CO)CC2)n1`, 30.55%. As for `CCN1CCc2c(CNC(=O)c3nccn3C)cncc2C1`, the INHIBITION is 35.8%. Turning to `Cc1ccc(CN(C)c2nccc(-c3cn(C)nc3C)n2)o1`, the INHIBITION is reported as 50.7%. The result for `CCN(CC)C(=O)CNC(=O)N1CCC(c2ccccc2)C1` (configuration not stated) reads 43.7%; that for `CN(C)S(=O)(=O)N1CC[C@H]2OCC[C@@]2(COc2cccnc2)C1`, 33%; that for `C=C(C)CN1CCCC1c1nc(Cc2ccc(F)cc2)no1` (configuration not stated), 61.1%. The result for `COc1ccc(C(=O)C2CCCN(c3cc(C#N)ccn3)C2)cc1OC` (configuration not stated) reads 42.1%; that for `Cc1ccnc(OC[C@@]23CCO[C@@H]2CCN(c2ncc(F)cn2)C3)n1`, 16.9%. The result for `CCOc1ccccc1CNC(=O)N(CC)C(C)c1cccnc1` (configuration not stated) reads -1.25%.

`CN(C)c1ncnc2c1CCN(C(=O)c1sccc1S(N)(=O)=O)C2`: the INHIBITION was found to be -9.18%. In the case of `Cc1cccc(N2CCN(C(=O)CC3(O)CCCC3)C(C)C2)n1` (configuration not stated), the INHIBITION is given as -24.2%. Turning to `O=C(c1ccno1)N1CCC2(CC1)C(=O)N(CC1CC1)c1ccccc12`, the INHIBITION came to 25.7%. `O=C(CSC1CCc2ccccc2NC1=O)NC1CC1` (configuration not stated): the INHIBITION is reported as -41.4%. The result for `CCC(C(=O)NCCc1ccn(-c2ccccc2)n1)N1CCCC1=O` (configuration not stated) reads -21%. The result for `Cc1ccccc1S(=O)(=O)N1CCc2c(ncnc2N(C)C)C1` reads 66.1%; that for `CCN1CC2(CCC1=O)CCN(CCOc1ccc(F)cc1)CC2`, 10.1%; that for `CCNC(=O)NC(=O)CNC(C)(C)c1ccc2c(c1)OCO2`, -12.2%. As to `Cc1c(NC(=O)NC2CN3CCC2CC3)cccc1C(=O)N1CCCC1` (configuration not stated), the INHIBITION worked out at 21.5%. On to `C=C(C)CN1CCC(NC(=O)Nc2ccc(F)c(C(N)=O)c2)CC1`, for which the INHIBITION is on record as 42.3%. The result for `CCOC(=O)C1CCN(Cc2csc(C(C)(C)C)n2)CC1` reads -13.3%; that for `CCn1ncc2c1C(COCC1CC1)CN(C(=O)c1ccncn1)C2` (configuration not stated), 26.4%.
